High-throughput results (PubChem)
Only some compounds are listed: those with a hit (about 1.2% of all), similar ones and a draw of the others.
CCT modulator: changes cytosolic chaperonin activity; purified chaperonin ATPase assay, HTRF ADP detection, 30 min; activity change, % (concentration not given with the values), hits read low; hit rate 0.3% among 360,000; AID 651819; in the data active means activity change below about -30%; further: on the % scale 0 is the no-effect control and ±100 the full control effect
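First, chaperonin was dispensed at 40 nM or 20 nM final depending on batch activity. Next, compounds were pinned at 76 uM and ATP added at 10 uM. After 30 min at 37 °C, ADP detection reagents ran 30 min at ambient temperature.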
RXFP1 agonist: activates the human relaxin receptor RXFP1; Q9HBX9; HEK293T-RXFP1 cAMP TR-FRET, 30 min; response scale: percent of porcine relaxin response, buffer zero; Potency, µM (series often up to 57.5 µM), for inactives: top-dose activation, most hits filed as activators; hit rate 0.3% among 370,000; AID 2676; further: potency means the concentration at half of the fitted maximal effect; on the % scale 0 is the no-effect control and ±100 the full control effect; nearly all actives have a fitted effect of over 60% in size
Target sequence (Q9HBX9 whole entry, looked up): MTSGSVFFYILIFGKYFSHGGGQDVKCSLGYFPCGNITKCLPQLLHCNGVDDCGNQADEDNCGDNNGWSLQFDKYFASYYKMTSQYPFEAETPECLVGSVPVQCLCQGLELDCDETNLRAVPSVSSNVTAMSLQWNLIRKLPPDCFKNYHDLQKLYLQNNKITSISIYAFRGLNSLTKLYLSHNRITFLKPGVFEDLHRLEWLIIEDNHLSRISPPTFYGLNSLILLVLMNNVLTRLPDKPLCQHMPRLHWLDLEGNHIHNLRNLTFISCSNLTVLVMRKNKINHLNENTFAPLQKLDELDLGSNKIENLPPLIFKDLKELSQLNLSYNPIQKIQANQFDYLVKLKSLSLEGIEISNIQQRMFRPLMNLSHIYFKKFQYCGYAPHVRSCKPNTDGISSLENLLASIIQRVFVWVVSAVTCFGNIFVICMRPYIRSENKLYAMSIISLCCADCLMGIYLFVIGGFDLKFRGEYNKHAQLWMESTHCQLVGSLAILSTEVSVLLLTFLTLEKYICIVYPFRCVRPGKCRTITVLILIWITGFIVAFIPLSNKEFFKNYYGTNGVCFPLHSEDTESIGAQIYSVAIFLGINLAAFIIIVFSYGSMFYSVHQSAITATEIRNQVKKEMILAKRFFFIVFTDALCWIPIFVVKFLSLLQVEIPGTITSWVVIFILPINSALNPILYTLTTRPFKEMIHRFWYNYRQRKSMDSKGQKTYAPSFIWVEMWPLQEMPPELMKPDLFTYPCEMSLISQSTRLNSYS
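HEK293 cells stably expressing RXFP1, treated 30 min at 37C with compounds plus PDE4 inhibitor Ro 20174; cAMP measured by HTRF TR-FRET. Normalized to buffer and 29 nM porcine relaxin; EC50 by Hill fit.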
RXFP1 antagonist: antagonists of human relaxin receptor RXFP1; hit rate 0.59% among 350,000; Q9HBX9; HEK293-RXFP1, relaxin-stimulated cAMP HTRF, 30 min; stronger effect = lower value; activity change, negative = inhibition, % at 57.5 µM; AID 1259400;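 active means activity change of -60% or lower, but not beyond a set lower limit; inconclusive means change between -60% and -40%, or beyond the set limit; inactive means change above -40%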; further: on the % scale 0 is the no-effect control and ±100 the full control effect
gsp antag: antagonists of gsp mutant (McCune-Albright syndrome); hit rate 0.4% among 340,000; Potency, µM (series often up to 76.9 µM), without a hit: at the top dose activity change, negative = inhibition, usual class: inhibitors; gsp-mutant cells, cAMP HTRF, 30 min; calls by dose curve; cell line not stated here;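 further: intracellular cAMP measured with PDE inhibitor Ro 20-1724 present during compound exposure; potency means the concentration at half of the fitted maximal effect; on the % scale 0 is the no-effect control and ±100 the full control effect; nearly all actives have a fitted effect of over 65% in size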
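Cells in G418 medium, seeded 16-24 h, 37C; buffer exchange to DPBS + 1 mM CaCl2, 0.5 mM MgCl2, 0.05% BSA; cpds in DMSO + […] (300 uM stock), 30 min 37C; HTRF cAMP detection.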
gsp agonist: activates gsp, the McCune-Albright syndrome mutation. hit rate 0.13% among 340,000. Potency, µM (titrated, usually from 76.9 µM), without a hit: top-dose activation (cAMP increase), hits mostly activators. gsp mutant cells, cAMP HTRF, 30 min; active means well fitted activation curve with a large enough effect; inconclusive means small, poorly fitted or top-dose-only effect, or another doubt; inactive means no such curve, though single readings can be large or run the other way; cell line not stated here;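 further: phosphodiesterase inhibitor Ro 20-1724 added with compounds to block cAMP breakdown; potency means the concentration at half of the fitted maximal effect; nearly all actives have a fitted effect of over 60% in size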
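Cells in DMEM/10% FBS with G418 were pretreated with compounds in DMSO plus […] (300 uM stock) for 30 min at 37C. cAMP was measured by HTRF (cAMP-d2 plus anti-cAMP antibody-K) after 30 min at room temperature.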
Mm-Cpn inhibitor: blocks the Methanococcus maripaludis chaperonin Mm-Cpn | purified Mm-Cpn ATPase, ADP Transcreener TR-FRET | Potency, µM (top dose mostly 76.9 µM), without a hit: at the top dose activity, negative = inhibition, hits mostly inhibitors | hit rate 0.031% among 330,000 | AID 504842; further: potency means the concentration at half of the fitted maximal effect; on the % scale 0 is the no-effect control and ±100 the full control effect; nearly all actives have a fitted effect of over 80% in size
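Inhibition of chaperonin ATP hydrolysis is measured as reduced ADP production, detected by competitive TR-FRET in which signal falls with ADP. Final enzyme 25 nM and ATP 10 uM, reacted 30 min at 37°C.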
* hit, by the source's call; u = inconclusive; x = no result given; [ ] = dose if it differs, or a comment. Unless noted, the call rests on the fitted dose curve; in most records, active means well fitted curve in the direction sought with a large enough effect; inconclusive means small, poorly fitted or top-dose-only effect, or another doubt; inactive means no such curve, though single readings can be large; an effect the other way counts as inactive or inconclusive.

SMILES	CCT modulator	RXFP1 agonist	RXFP1 antagonist	gsp antag	gsp agonist	Mm-Cpn inhibitor
CSc1ncc(C(=O)NCc2ccc(C)cc2)c(-c2ccccc2)n1	x	u	-5	x	x	x
COc1ccc(CC(=O)NNC(=O)COc2ccc3ccccc3c2)cc1	0	13%	u	-18%	8%	40µM*
COc1ccc(NC(=O)C2(C)CCN2C(=O)C(C)C)cc1F (stereo not given)	-36*	x	x	x	x	x
O=c1c2ccccc2nc(COc2ccccc2)n1/N=C/c1ccc(O)cc1O	-4	5%	-71*	u	12%	1%
Cc1cccc(C2=NN(c3ccccc3)[C@@H](C(=O)N3CCOC3=O)[C@@H]2c2ccc(Cl)cc2)c1	-1	x	x	-10%	x	-23%
Cc1ccc(-c2nn(CCC(=O)Nc3cccnc3)c(=O)c3ccccc23)cc1	-65*	4%	6	-21%	3%[15.4 µM]	1%
CCOC(=O)c1ccccc1NC(=O)Cn1cnc2c1c(=O)n(C)c(=O)n2C	-1	4%	1	13%	28µM*	-1%
CCOc1ccc(/C(O)=C2/C(=O)C(=O)N(CCOCCO)C2c2cccnc2)cc1 (stereo not given)	0	u	42	18%	13µM*	-4%
CCn1cc([N+](=O)[O-])c(C(=O)N2N=C(c3ccc4ccccc4c3)CC2c2ccccc2O)n1 (stereo not given)	-2	2%	3	u	-28%	1%
Cc1cc(C)c(C(=O)N2CCCC(N3CCN(c4cccc(C(F)(F)F)c4)CC3)C2)o1 (stereo not given)	-1	1%	-20	50µM*	u	0%
Cc1cccc(N2CCN(CCNC(=O)Nc3ccc(Cl)cc3)CC2)c1C	x	0%	-5	x	x	x
Cc1ccc(OCC(=O)NC2CC(C)(C)NC(C)(C)C2)cc1C	-2	-2%	-82*	2%	-36%	0%
O=C(CSc1nc2c([nH]c3ccccc32)c(=O)n1-c1ccc(Cl)cc1)c1ccccc1	x	1%	x	x	x	x
CCC(=O)C(Cc1ccccc1)(Cc1ccccc1)CC(C)N(C)C (stereo not given)	x	x	-11	x	x	x
COc1cc(C(=O)Nc2cccc(C)c2C)ccc1OCC(=O)N1CCOCC1	-34*	2%	11	3%	u	3%
CN(CC(=O)Nc1ccc(F)c(F)c1)S(=O)(=O)c1cccs1	-40*	5%	-3	0%	-25%	1%
COc1ccc(C(=O)c2cn(Cc3cccc(C)c3)c3cc4c(cc3c2=O)OCCO4)cc1OC	x	1%	-81*	x	x	x
COCCN=c1scc(-c2ccco2)n1/N=C/c1ccc(O)c(O)c1O	-1	-2%	-104*	u	-17%[15.4 µM]	-1%
O=C(Nc1cccc(S(=O)(=O)C(F)F)c1)c1ccc(Cl)c(S(=O)(=O)N2CCOCC2)c1	1	1%	-26	28µM*	11%	2%
C/C=C/c1ccc(OCC(=O)O)c(OC)c1	2	0%	-11	-2%	11%[15.4 µM]	-1%
Cc1cccc(N=Cc2cc(Br)cc(Cl)c2O)c1	-3	9%	-64*	-34%	3%[15.4 µM]	-1%
CNc1nc(NCc2ccccc2)c2ccccc2n1	-3	0%	-10	13%	0%	0%
Cc1cc(C)c2c(-n3cccc3)c(C(=O)NCCc3ccccc3)sc2n1	x	u	-10	x	x	x
O=C(CSc1nncs1)Nc1cc(S(=O)(=O)N2CCOCC2)ccc1N1CCCC1	0	18%	0	9%	22µM*	-1%
Cc1ccccc1-n1nc2c(c1NC(=O)C(C)(C)C)CS(=O)(=O)C2	-43*	6%	3	10%	-31%	2%
SMILES	CCT modulator	RXFP1 agonist	RXFP1 antagonist	gsp antag	gsp agonist	Mm-Cpn inhibitor
COc1ccc2c(CNCc3ccco3)c(C(=O)O)n(Cc3ccc(F)cc3Cl)c2c1	x	2%	-35	x	x	x
Cc1ccc2nc(SCCCCOc3ccccc3)[nH]c2c1	1	4%	-3	40µM*	-4%	0%
CCOc1cc(/C=C2\SC(=O)N(c3ccc(O)cc3)C2=O)ccc1O	3	-2%	-18	32µM*	10%	2%
CC(C)COc1ccc(C(=O)NCC2(N3CCN(C)CC3)CCCCC2)cc1	x	0%	-10	x	x	x
Cc1ccc(-c2ccc(CCC(=O)O)n2-c2ccc(C(C)C)cc2)cc1	x	0%	-13	x	x	x
Cc1ccc(C2=NC3(CCCC3)NC2=S)cc1	0	0%	-22	-5%	30%[15.4 µM]	2%
O=[N+]([O-])c1cc(/C=N\Nc2nc(-c3ccccc3)cs2)ccc1O	-1	3%	-65*	u	-50%	0%
COc1cccc(N2C(=O)C(CC(=O)Nc3ccc(F)cc3)N(CCC3=CCCCC3)C2=O)c1 (stereo not given)	x	10%	x	x	x	x
Cc1c(C(=O)Nc2nc3ccccc3[nH]2)oc2ccccc12	-2	-1%	-21	u	-54%	0%
COc1cccc(NC(=O)Cn2c(=O)n(-c3cccc(OC)c3)c(=O)c3c4c(sc32)CCCC4)c1	x	1%	-2	x	x	x
Cc1ccc2[nH]c(=O)c(CN(CCCN(C)C)C(=O)Nc3ccc(F)cc3)cc2c1	2	0%	-2	7.1µM*	-8%[15.4 µM]	0%
COc1ccc(CNC(=O)CN(C(=O)c2csnn2)c2ccc(F)cc2)cc1	1	0%	-7	6%	-33%	0%
CCOc1ccccc1NC(=O)CSc1ccc2nnc(-c3cccnc3)n2n1	0	u	-2	3%	24%[15.4 µM]	-3%
CCC(=O)N1CCc2cc(Br)cc(S(=O)(=O)N3CCCC(C(=O)Nc4ccc(C)c(F)c4)C3)c21 (stereo not given)	x	0%	x	x	x	x
CC(Oc1ccccc1)C(=O)N1CCN=C1SCc1ccccc1 (stereo not given)	-42*	-1%	-16	-24%	-1%[15.4 µM]	u
COc1ccc(CN2C(=O)c3cccnc3C2=O)cc1S(=O)(=O)NC1CCCCC1C (stereo not given)	2	25µM*	8	9%	u	4%
N#Cc1ccc(OCC(=O)OCC(=O)c2ccccc2)cc1	-33*	x	3	2%	-3%[15.4 µM]	1%
CCCCCCCCOC(=O)CCc1c(C)[nH]c(=S)[nH]c1=O	-2	5%	-70*	6%	14%	1%
Cc1ccc(C)c(NC(=O)CCCn2c(C)c3cnn(-c4ccccc4)c(=O)c3c2C)c1	x	0%	x	x	x	x
O=C(NCCCN1CCOCC1)c1ccc(S(=O)(=O)Nc2ccccc2)cc1	0	0%	6	3%	8%	0%
O=C(CC1C(=O)NCCN1C/C=C/c1ccccc1)NCCc1ccncc1 (stereo not given)	-33*	2%	-3	-1%	27%	1%
